# The entries come from a sample that favours hits as a whole.
# VHR inh color = VHR1 (DUSP3) phosphatase inhibition. P51452. recombinant VHR phosphatase, colorimetric substrate read-out. inhibition, % at 20 µM. 50,000 compounds, 0.7% hits. AID 1992; in the data active = inhibition above about 60%
# Target sequence (P51452 whole entry, looked up): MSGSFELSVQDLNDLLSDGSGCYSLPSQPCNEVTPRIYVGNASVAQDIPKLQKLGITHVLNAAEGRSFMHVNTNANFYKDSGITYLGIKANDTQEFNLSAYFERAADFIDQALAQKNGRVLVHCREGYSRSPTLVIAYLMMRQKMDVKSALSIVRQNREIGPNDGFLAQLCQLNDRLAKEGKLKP
# Numbers stand for hits; – = inactive.
SMILES,VHR inh color
Cc1ccc2c(c1)NC(c1ccc3c(c1)OCO3)C1=C(CC(c3ccccc3)CC1=O)N2 (centres undefined),117.5
CN1C(=O)C(=Cc2ccc(N3CCCC3)c([N+](=O)[O-])c2)C(=O)N(C)C1=O,90
COc1ccc(Cl)cc1/C=C1/C(=O)NN(c2cccc(Br)c2)C1=O,–
C(/C=C/c1ccco1)=N/N1CCN(c2ccccc2)CC1,–
Cc1nc2cc(-c3ccccc3)nn2c(C)c1C,117.3
CC(/C=C1\SC(=S)N(C(C)C(=O)O)C1=O)=C\c1ccccc1 (centres undefined),–
CCOc1ccccc1NC(=O)c1c(NC(=O)Cc2ccccc2)sc2c1CCCCC2,–
CCOc1ccccc1C=Nc1ccc(C(N)=O)cc1,–
CCOc1cc(-c2ccc(O)cc2)cc(=O)c2c(C)oc(C)c12,–
COc1ccc(NC(=S)NC(NC(=O)c2ccccc2F)C(Cl)(Cl)Cl)cc1 (centres undefined),–
CCN(CC)S(=O)(=O)c1ccc(NC(=S)Nc2ccccc2)cc1,–
CN(C)c1ccc(/C=C/C=C/c2cc[n+](CCCS(=O)(=O)[O-])cc2)cc1,100
CCOc1cc(/C=N/Nc2nncn2N)cc(I)c1O,–
CCOC(=O)C1NN=C(C(=O)c2ccc(OC)cc2)C1c1ccccc1Cl (centres undefined),–
CCOC(=O)Nc1ccc2c(c1)N(C(=O)OCC)c1ccccc1CC2,–
Cc1ccc(C=C2C(=O)NC(=S)N(c3ccccc3F)C2=O)s1,–
O=S(=O)(Nc1cccc(I)c1)c1ccc2ccccc2c1,–
CCC(C)C(NC(=S)Nc1ccccc1)C(=O)O (centres undefined),98.4
COc1cc(OC)c(C=Nc2cccc(C(N)=O)c2)cc1Br,–
COc1ccc(OC)c(/C=N\NC(=O)COc2ccc(Cl)cc2Br)c1,–
Cc1sc(NC(=O)/C=C/c2cccc(Cl)c2)nc1-c1ccccc1,–
COC(=O)c1ccc(COc2ccc3c(-c4ccccc4)cc(=O)oc3c2C)cc1,–
O=C1NC(=S)N(c2cccc(Br)c2)C(=O)/C1=C/c1ccco1,89
CC1(C)c2ssc(=S)c2-c2ccccc2N1C(=O)CN1CCOCC1,97.3
CCOc1cc(C2C(C(=O)OCC3CCCO3)=C(C)NC3=C2C(=O)CCC3)cc([N+](=O)[O-])c1O (centres undefined),–
SMILES,VHR inh color
O=C(O)CCCC(=O)Nc1nc(-c2ccc(Cl)c(Cl)c2)cs1,–
Cc1ccc(-n2c(C)cc(/C=N/NC(=O)c3ccncc3)c2C)cc1C,–
CCOc1ccc(-c2csc(/C(C#N)=C/c3ccc(C)o3)n2)cc1,–
Cc1ccc(C)c(NC(=O)C2C3C4CCC(C4)C23)c1 (centres undefined),–
CCCN(CCC)C(=O)c1cnn(-c2ccccc2)c1NC(=O)c1cccc(F)c1,–
Fc1c(F)c(C(F)(F)F)c(F)c(F)c1Oc1cccc2cccnc12,98
CCc1ccc(-c2cc(C(=O)NC(C)C)c3ccccc3n2)cc1,–
CCOc1cc(C2Nc3ccccc3NC3=C2C(=O)CC(c2ccc(OC)cc2)C3)cc(Br)c1O (centres undefined),–
COc1ccc(Cl)cc1/C=C(/C#N)C(=O)Nc1ccc(Cl)cc1,–
O=C(O)C1Nc2ccc([N+](=O)[O-])cc2C2C=CCC12 (centres undefined),96.5
Cc1cccc(C(=O)Nc2c(C(=O)N3CCN(C)CC3)cnn2-c2ccccc2)c1,–
Cc1ccc(NC(=O)c2cccc(C)c2)nc1,–
O=[N+]([O-])c1ccc(S(=O)(=O)N/N=C/c2ccc3c(c2)OCO3)cc1,–
Cn1c(=O)c2c(nc(Sc3nc4ccccc4n3Cc3ccccc3)n2C)n(C)c1=O,–
O=C1NC(=S)N(c2ccc(Cl)c(Cl)c2)C(=O)/C1=C/c1cccs1,–
COc1ccc(S(=O)(=O)N/N=C/c2ccc3c(c2)OCO3)cc1,–
O=C1NC(=S)N(c2ccccc2)C(=O)/C1=C/c1ccc(Cl)cc1Cl,–
Cn1c(=O)c2c([nH]c(=S)n2Cc2ccc(Cl)c(Cl)c2)n(C)c1=O,114
Cc1cccc(C(=O)Nc2c(C(=O)N(C)C)cnn2-c2ccccc2)c1,70
CCOc1ccc(N2C(=O)NC(=O)/C(=C\c3ccc(I)o3)C2=O)cc1,–
Cc1c(NC(=O)c2cccnc2)cccc1NC(=O)c1cccnc1,–
CC(C)=C1C(=O)NN(c2ccc(C)c(Cl)c2)C1=O,–
Cc1cc(C)c2nc3s/c(=C\c4ccccc4)c(=O)n3c2c1,–
O=c1[nH]c(=O)n(-c2ccccc2F)c(O)c1C=Nc1ccc2c(c1)OCO2,–
O=C1CC(c2ccccc2)CC2=C1C(c1ccc(F)c(Br)c1)Nc1ccccc1N2 (centres undefined),–
SMILES,VHR inh color
COc1ccc(C2CC(=O)C3=C(C2)Nc2ccccc2NC3c2cccc(Br)c2)cc1 (centres undefined),–
O=C1c2cccc([N+](=O)[O-])c2C(=O)N1c1ccc2[nH]c(=S)sc2c1,–
O=C(Oc1cccc2ccccc12)c1ccc(Cl)cc1Cl,–
COc1ccc(-c2ccc(/C=C/C(=O)c3ccc(Cl)cc3)o2)cc1,–
O=C1NC(=S)S/C1=C\c1ccc(N2CCCCC2)c([N+](=O)[O-])c1,–
COC(=O)CSc1nnc(-c2ccccc2)c(-c2ccccc2)n1,–
N/C(=N\OC(=O)c1ccccc1[N+](=O)[O-])c1ccncc1,–
Cn1ccnc1SCC(=O)N1c2ccccc2-c2c(ssc2=S)C1(C)C,–
N#C/C(=C\c1ccc(-c2ccc3c(c2)COC3=O)o1)c1nc2ccccc2[nH]1,64.5
O=C(O)c1cc(-c2ccc(/C=N/Nc3ccc([N+](=O)[O-])cn3)o2)ccc1Cl,–
O=C1NC(=S)N(c2cccc(Br)c2)C(=O)/C1=C/c1ccc(O)c(Cl)c1,–
O=C(N/N=C/c1cccs1)c1cc(C2CC2)[nH]n1,–
OCc1nc2ccccc2n1Cc1ccccc1F,115.7
O=C(/C=C/c1ccc(-c2ccccc2[N+](=O)[O-])o1)Nc1ccc(O)c(-c2nc3ccccc3o2)c1,–
CCOc1ccc(N2C(=O)NC(=O)/C(=C\c3ccc(C)o3)C2=O)cc1,–
Cc1cccc(OCC(=O)Nc2ccccc2C(F)(F)F)c1,–
COc1cc(/C=N/O)ccc1OCc1ccc(Cl)cc1,104.7
CC1=C(C(=O)OCc2ccccc2)C(c2ccc([N+](=O)[O-])cc2)CC(=O)N1 (centres undefined),–
O=C1OC(c2ccccc2)=C/C1=C/c1ccc(-c2ccc([N+](=O)[O-])cc2Br)o1,–
Cc1ccc2oc(-c3cc(NC(=O)c4ccc(C(C)(C)C)cc4)ccc3O)nc2c1,–
Cc1cc(C=O)c(C)n1-c1ccc([N+](=O)[O-])cc1,–
Cc1c(Cc2ccccc2)c(=O)oc2cc(OCC(=O)N(C)C)ccc12,–
O=C1C(Cl)=C(Nc2ccc(F)cc2)C(=O)N1c1ccccc1Cl,–
CC(=C\c1ccccc1)/C=C1/SC(=S)N(c2cccc(Cl)c2)C1=O,–
COc1c(Cl)cc(C(=O)Nc2ccc(Cc3ccncc3)cc2)cc1Cl,–
Cc1ccc([N+](=O)[O-])cc1/C=C1/C=C(c2ccccc2)OC1=O,95.8
CCOc1ccc(N2C(=O)/C(=C/c3ccco3)C(=O)NC2=S)cc1,80
CCOc1ccc(-c2c(C)sc(N)c2C(=O)OC(C)C)cc1,–
